Assay outcomes as filed in PubChem BioAssay.
Rows were chosen to be rich in hits. Some 9.2% of all compounds tested hit in one or more screens of this group.
NPC1 promoter act = activates the NPC1 promoter; Huh7 NPC1 promoter luciferase reporter, 24 h; Potency, µM (top dose mostly 9.22 µM), without a hit: at the highest dose activation, usual class: activators; 2.4% of 320,000 active; further: % of control where 0% means no effect; nearly all actives have a fitted effect of over 60% in size
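Luciferase expression driven by the NPC1 promoter was measured in stably transfected Huh7 cells after a 24 h compound incubation, using a luciferase reagent and a luminescence read.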
ELG1 genotox = genotoxicity induction in ELG1-luciferase HEK293T cells. HEK293T ELG1-luciferase reporter, luminescence, 16 h. Potency, µM (doses to about 46 µM), for the others: at the top dose activity change, positive = activation, usual class: activators. 1.3% of 330,000 active. AID 504466; further: % of control where 0% means no effect; nearly all actives have a fitted effect of over 60% in size
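Quantitative HTS format in 1536-well plates. HEK293T ELG1-luciferase reporter cells receive test compound and are incubated 16 hr at 37 °C, 5% CO2; ONE-Glo added, 30 min room temperature, then luminescence read.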
FLuc modulator = counter-screen for miR-21 project: firefly luciferase inhibitors or activators | P08659 | purified FLuc, Km substrates, luminescence inhibition | Potency, µM (doses to about 57.5 µM), without a hit: at the highest dose activity change, negative = inhibition, hits mostly inhibitors | 6.9% of 360,000 active | AID 588342;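 further: plate controls were vehicle for no effect and reference inhibitor for full effect; nearly all actives have a fitted effect of over 55% in size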
Target sequence (P08659 whole entry, looked up): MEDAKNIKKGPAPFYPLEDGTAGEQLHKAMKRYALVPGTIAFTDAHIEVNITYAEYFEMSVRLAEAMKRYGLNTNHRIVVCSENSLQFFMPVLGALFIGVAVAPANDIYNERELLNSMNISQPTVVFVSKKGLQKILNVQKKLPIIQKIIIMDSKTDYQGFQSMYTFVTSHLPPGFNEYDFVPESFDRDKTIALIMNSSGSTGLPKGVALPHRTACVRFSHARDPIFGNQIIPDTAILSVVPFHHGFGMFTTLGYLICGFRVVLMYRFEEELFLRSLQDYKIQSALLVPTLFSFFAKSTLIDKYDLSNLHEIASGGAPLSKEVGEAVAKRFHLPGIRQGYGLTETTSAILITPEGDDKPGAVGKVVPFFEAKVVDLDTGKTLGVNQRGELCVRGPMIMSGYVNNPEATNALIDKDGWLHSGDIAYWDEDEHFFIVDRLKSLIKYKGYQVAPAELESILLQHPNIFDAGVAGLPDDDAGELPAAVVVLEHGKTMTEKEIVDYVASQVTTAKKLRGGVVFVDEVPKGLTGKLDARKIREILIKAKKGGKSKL
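Biochemical qHTS of compounds, final roughly 60 µM downward over six points, against 10 nM purified firefly luciferase using Km concentrations of substrates (10 uM D-luciferin, 10 uM ATP) in Tris acetate pH 7.5 buffer; luminescence output.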
ELG1 repair inh = inhibitors of ELG1-dependent DNA repair in HEK293T cells. 2.3% of 330,000 active. Potency, µM (doses to about 46.1 µM), for the others: top-dose activity change, negative = inhibition, most hits filed as inhibitors. AID 504467. HEK293T ELG1-luciferase reporter, luminescence, 16 h; DNA damage induced by 5-fluorouridine; further: on the % scale 0 is the no-effect control and ±100 the full control effect; nearly all actives have a fitted effect of over 55% in size
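Overnight (16 hr) co-exposure of 2,000 cells/well to 5-fluorouridine and compound at 37 °C preceded detection. Luciferase was quantified via ONE-Glo luminescence; loss of signal denotes inhibition.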
SMN2 splice up = enhancers of SMN2 splice variant expression. HEK293 SMN2-luciferase splicing reporter, luminescence, 30-36 h. Potency, µM (highest dose often 46.1 µM), without a hit: top-dose activity change, positive = activation, usual class: activators. 2.8% of 210,000 active. AID 1458; further: % of control where 0% means no effect; nearly all actives have a fitted effect of over 55% in size
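HEK293 cells carry an SMN2 minigene-luciferase reporter in which exon 7 inclusion puts luciferase in frame. Cells were seeded at 2000 cells/well, attached for 10-12 hours, then exposed to compounds for 30-36 hours at 37C before ONE-Glo luminescence.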
Rab9 promoter act = Rab9 promoter activation | Huh7 Rab9 promoter-luciferase reporter, luminescence, 24 h | Potency, µM (series often up to 9.22 µM), for inactives: at the top dose activation, negative = inhibition, hits mostly activators | 2.8% of 320,000 active | AID 485297; further: % of control where 0% means no effect; nearly all actives have a fitted effect of over 60% in size
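Cells were plated at 1500 per well in reduced-serum medium with 10% FBS and left 2 h. Compound in DMSO was then added for 24 h at 37 °C. Reporter signal was read by luminescence after 10 min with luciferase detection reagent.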
Numbers without * were called inactive; ? = inconclusive; · = not tested or not shown. The call rests on the fitted dose curve; in most records, active means well fitted curve in the direction sought with a large enough effect; inconclusive means small, poorly fitted or top-dose-only effect, or another doubt; inactive means no such curve, though single readings can be large; an effect the other way counts as inactive or inconclusive. Potency means the concentration at half of the fitted maximal effect.

SMILES	NPC1 promoter act	ELG1 genotox	FLuc modulator	ELG1 repair inh	SMN2 splice up	Rab9 promoter act
COCCCC1CCN(C(=O)c2cc(COc3cc(C)ccc3C)on2)CC1	2.5µM*	?	12µM*	?	·	3.5µM*
COc1ccccc1N(CC(=O)NCCC1=CCCCC1)S(=O)(=O)c1ccccc1	-2%	-2%	-2%	-2%	-7%	-5%
Cc1ccc(SCc2cc(=O)n3ccsc3n2)c(C)c1	?	?	15µM*	?	13µM*	3.2µM*
CCc1ccc(NC(=O)/C(C#N)=C/c2cc3ccc(C)cc3nc2N2CCOCC2)cc1	-2%	6%	-1%	-13%	-28%	-6%
COc1ccc(Nc2cc(Cl)nc(N)n2)cc1	14%	?	-19%	?	?	28%
COc1ccc(Nc2nc(-c3sc(N)nc3C)cs2)cc1	?	?	13µM*	?	18%	22%
O=C(C[C@H]1C[C@H](C(=O)N2CCCCC2)[C@@]2(CCc3ccccc3)c3[nH]c4ccc(Cl)cc4c3CCN2C1=O)NCc1cccc(C(F)(F)F)c1	·	-8%	·	?	·	·
Clc1nnc(NN=C2CCCC2)c2ccccc12	-6%	2%	?	25%	-9%	1%
CCC1C/C(=C\c2cccnc2)C(=O)/C(=C/c2cccnc2)C1 (configuration not stated)	-12%	-15%	2%	2.6µM*	-85%	-42%
COCc1nc(-c2ccc(-c3ccc(C)cc3)nc2OC)no1	18%	15%	17µM*	?	-3%	?
CC1=CN2C(=N)/C(=C/c3ccco3)C(=O)N=C2S1	2.5µM*	?	1.5µM*	?	3.5µM*	1.8µM*
COCCNc1nc(-c2ccc(OC)cc2)c(-c2ccc(OC)cc2)s1	-8%	-3%	-2%	21µM*	8%	1%
Cc1nc(S(=O)(=O)N2CCN(c3ccccc3F)CC2)cn1C	·	·	0%	·	·	·
CCN(CC)S(=O)(=O)c1ccc(Nc2ccc(-c3ccc4c(c3)OCCO4)nn2)cc1	-6%	8%	11µM*	?	-14%	18%
CCN(CC)c1ccc(/C=N/N2CCOCC2)cc1	3.5µM*	7.3µM*	8.5µM*	?	22µM*	3.2µM*
CC(=O)N1CCN(c2ccccc2NC(=O)c2cc3ccccc3o2)CC1	15%	-8%	-17%	15µM*	·	13%
O=C(Nc1cccc(C(=O)O)c1)Nc1cccc2ccccc12	2µM*	8%	2.1µM*	?	·	3.5µM*
O=C(CSc1nnc(-c2ccccc2)o1)Nc1ccccc1F	23%	?	-12%	?	0.79µM*	0.0032µM*
Cc1cc(NC(=O)c2ccc(Cl)cc2)c(C(C)C)cc1O	6%	-3%	?	-10%	-6%	5%
COCCn1c(-c2cccs2)csc1=Nc1cccnc1	-5%	-13%	-3%	?	-50%	-1%
COc1c(O)c(O)c2oc(-c3ccccc3)cc(=O)c2c1OC	16%	3%	?	-10%	·	-1%
Cc1ccnc(NC(=O)c2cccc(NC(=O)Cc3ccccc3)c2)c1	-1%	8%	?	4%	·	-2%
COc1ccc2[nH]c3c(c2c1)CCN1C(=O)C(CC(=O)NCc2ccco2)C[C@H](C(=O)N2CCOCC2)[C@@]31C (some centres not stated)	·	-1%	·	?	·	·
C=CCn1c(C)nnc1SCC(=O)Nc1oc(C)c2c(C)n[nH]c(=O)c12	3%	-4%	-2%	17%	·	1%
N#Cc1ccc(CN2CCC3(CC2)CCN(C(=O)c2cc(C(F)(F)F)cc(C(F)(F)F)c2)CC3)cc1	·	·	·	·	-59%	·
SMILES	NPC1 promoter act	ELG1 genotox	FLuc modulator	ELG1 repair inh	SMN2 splice up	Rab9 promoter act
Cc1ccc(C)c(NC(=O)Cc2ccc(S(=O)(=O)N3CCCCC3)s2)c1	-9%	-5%	6%	-15%	-34%	-5%
COc1cccc2oc3cc(C#CC4(O)CCCCC4)ccc3c(=O)c12	0.35µM*	0.41µM*	0.6µM*	?	·	0.35µM*
CC(=O)c1ccc(NC(=O)N2CCc3ccccc3C2)cc1	21%	24%	?	?	22µM*	?
Cc1nn(-c2ccccc2)c(C)c1C(=O)OCC(=O)Nc1ccccc1F	4µM*	?	4.8µM*	?	·	2.2µM*
Cc1ccc2nc3c(cc(C#N)c(=O)n3-c3nnc(SCc4ccc(F)cc4)s3)c(=O)n2c1	·	·	-8%	·	3%	·
CCC1(c2ccccc2)NC(=O)N(CC(=O)NNC(=O)c2ccoc2C)C1=O (configuration not stated)	-3%	1%	4%	-1%	·	-1%
Cc1cc(=O)[nH]c(SCC(=O)N2CCN(C(=O)c3ccco3)CC2)n1	·	-1%	·	0%	·	·
O=C1CC(c2nc(-c3ccccc3)no2)CN1c1ccc2c(c1)OCCO2 (configuration not stated)	·	·	-1%	·	·	·
CCOC(=O)c1sc2nc(C)nc(NCc3cccnc3)c2c1C	1%	-3%	-3%	15µM*	-3%	4%
O=C(O)c1cccc(N2C(=O)c3cccc4cccc(c34)C2=O)c1	-4%	-2%	-6%	1%	·	1%
CCOC(=O)c1cnc2c(-c3cccc(Br)c3)cnn2c1C	3.2µM*	?	2.4µM*	?	·	3.5µM*
CCC(=O)C(C(=O)OC)[C@H](CCc1ccccc1)NC(=O)OC (some centres not stated)	·	·	·	·	3%	·
COCCN(C(=O)CCC(=O)Nc1ccccn1)C(C(=O)NCCC(C)C)c1ccc(C)cc1 (configuration not stated)	1%	-2%	0%	17%	·	6%
CC12CN3CCN(CC(C3)/C1=N\N=C1/C3CN4CCN(C3)CC1(C)C4)C2	2%	-2%	6%	-2%	-8%	-4%
CCC(=O)Nc1cccc(NC(=S)NC(=O)c2ccccc2Cl)c1	?	-1%	?	?	-5%	3.5µM*
O=S(=O)(Nc1ccc(C(F)(F)F)cc1)c1ccc2c(c1)OCCO2	·	·	-14%	·	-16%	·
Cc1ccc(NC(=O)Nc2ccc3c(c2)OCO3)c(OC(F)F)c1	2µM*	?	4.8µM*	?	·	3.5µM*
CCOC(=O)Cc1csc(NC(=O)c2csc3c2CCCC3)n1	-2%	-5%	4.8µM*	-10%	-35%	-6%
O=C(NNC1=C(C(=O)C(F)(F)F)CCC1)c1ccccc1O	13%	-24%	27µM*	?	-24%	26%
CCc1ccc2nc(NC(=O)c3cc(C)on3)sc2c1	-5%	14%	6µM*	?	?	?
COc1ccc(CC(=O)NCc2nnc(SCC(=O)Nc3ccc(OC)cc3)n2C)cc1	6%	2%	?	12%	-9%	5%
O=C(c1cc(-c2ccccc2)on1)N1CCN(c2ccccc2)CC1	1%	-5%	24µM*	10%	·	-2%
